67 molecules from PubChem BioAssay AID1347131 (National Center for Advancing Translational Sciences (NCATS), 2019) can be followed below.

Screen size: about 410,000 compounds; about 2,000 (0.49%) were called active. A call without a number means that no potency is given here. Roughly 8% stayed inconclusive and do not appear here. Calls come from the whole dose curve; tested in HEK293 reporter line. This excerpt belongs to a sample that is enriched for actives.
Potency is the fitted concentration of half-maximal effect.

The experiment can be described thus: qHTS Assay for Foot and Mouth Disease Virus Antivirals: Primary Screen against the MLPCN compound library. Note: nearly all actives have a fitted effect of over 55% in size. Particulars: FMDV antiviral cell-based qHTS; series mostly up to 57.9 µM.
Take `COc1cc(SC)ccc1C(=O)Nc1ccccn1`: the Potency was 17.8 µM (active). For `CS(=O)(=O)c1ccc(C(=O)Nc2ccc(-c3nc4ccccc4[nH]3)cc2)cc1`, the Potency result is “inactive”. The value for `O=C1/C(=C/c2ccc(O)c([N+](=O)[O-])c2)SC(=S)N1Cc1ccccc1` was “inactive”. The value for `Cc1ccc(-c2nc3cc(NC(=O)C(C)C)ccc3o2)cc1C` was 22.4 µM (active); that for `Cc1noc(C)c1COc1ccc(C(=O)N2CCN(c3ccccn3)CC2)cc1` was “inactive”; that for `N#C/C(=C\c1ccc(OCc2ccc(C(=O)O)cc2)cc1)C(=O)N1CCOCC1` was 10 µM (active). Turning to `Cc1ccc(C(=O)O/N=C(\N)Cc2ccc([N+](=O)[O-])cc2)c(Cl)c1`, the Potency result was “inactive”.

For `c1ccc2sc(NN=C3CCCCCC3)nc2c1`, the Potency was 15.8 µM (active). To `CCOc1cccc2cc(C(=O)NC(C)c3ccccc3)c(=N)oc12` (configuration not stated) belongs “inactive”; to `COC(=O)c1c(C)oc(C)c1S(=O)(=O)NCC1CC1`, “inactive”. The value for `COc1cc(/C=C2/C(=O)ON=C2c2ccccc2)ccc1O` was “inactive”; that for `Cc1nc2cc(C(F)(F)F)ccc2n1C1CCN(Cc2nnnn2Cc2cccs2)CC1` was “inactive”; that for `Cc1ccc(NC(=O)c2ccc(NC(=O)c3ccccc3)cc2)cc1C` was “inactive”. As to `COc1ccc(Oc2ncc3nc(-c4ccccc4)c(=O)n(CCC#N)c3n2)cc1`, the Potency result was “inactive”. The value for `Cc1ccc(S(=O)(=O)Nc2c(C)cc([N+](=O)[O-])cc2C)cc1` was “inactive”; that for `CSc1nc(Nc2ccc(C)cc2C)cc(-c2ccccc2)n1` was “inactive”; that for `Cc1cc2sc3ccc(C#CC4(O)CCCCC4)cc3c(=O)c2cc1C` was “inactive”. Turning to `O=C(c1ccco1)N1N=C(c2cccs2)CC1c1ccccc1O` (configuration not stated), the Potency entry is “inactive”. To `CCC(C)c1ccccc1OCCCCN1CCCC1` (configuration not stated) belongs “inactive”. The value for `CCN(CC)CCNC(=O)COc1ccc(OC)cc1` was “inactive”; that for `O=C1Nc2ccc(Br)cc2/C1=C/C(=O)c1ccccc1` was “inactive”. The value for `CC(C)(C)c1ccc(C(=O)Nc2nnc(SCC(=O)NCC3CCCO3)s2)cc1` (configuration not stated) was 14.1 µM (active); that for `N#C/C(=C\c1ccc(N2CCOCC2)o1)c1nc2ccccc2[nH]1` was 10 µM (active). Take `N#CC1=C(N)C(C#N)(C#N)C(c2cccnc2)C2CN(C(=O)OCc3ccccc3)CC=C12` (configuration not stated): the Potency was 22.4 µM (active).

With `Cn1c(-c2ccccc2)cc2onc(-c3ccccc3)c2c1=O`, the Potency was 8.91 µM (active). The value for `COc1ccc2oc(C(=O)Nc3nc4ccc(S(C)(=O)=O)cc4s3)c(C)c2c1` was “inactive”.

Turning to `CC(=O)N1CC=C2C(C#N)=C(N)C(C#N)(C#N)C(CCc3ccccc3)C2C1` (configuration not stated), the Potency result is “inactive”. With `CC1CC(C)CN(S(=O)(=O)c2ccc(C(=O)Nc3sccc3C(N)=O)cc2)C1` (configuration not stated), the Potency is 8.91 µM (active). The value for `CCc1c(C)c2ccc(O)c(CN3CCN(c4ccccc4)CC3)c2oc1=O` was “inactive”. The value for `Cc1oc(-c2nc3ccccc3n2C)cc1C(=O)c1ccccc1` was 17.8 µM (active).

With `CCOc1cc(-c2c(C#N)c(=O)[nH]c3c2c(C)nn3-c2ccc(F)cc2)ccc1O`, the Potency entry is “inactive”.

In the case of `Cc1ccsc1C(=O)Nc1ccc2c(c1)OCCO2`, the Potency is 22.4 µM (active). In the case of `COc1ccc(NC(=O)CN(C)C(=O)c2cccc(S(=O)(=O)N3CCN(c4ccccc4)CC3)c2)cc1`, the Potency entry was “inactive”. The value for `CC(=O)c1cc(-c2ccccc2)n(CC(=O)Nc2ccc(C)c(C)c2)c1C` was “inactive”; that for `COc1cccc(-c2sc3ccc(OC)cc3c2-c2ccc(OCCN3CCCC3)cc2)c1` was “inactive”; that for `Cc1cc[n+](CC(=O)c2ccc(NC(=O)c3ccccc3)cc2)c2ccccc12` was “inactive”. The value for `CN(Cc1nc2ccccc2c(=O)[nH]1)C(=O)c1cccc(S(=O)(=O)N2CCCCCC2)c1` was “inactive”; that for `CC(C)C1NC(=S)N(C2CCCCC2)C1=O` (configuration not stated) was “inactive”. The value for `CCOc1ccc(NC(=O)CN2C(=O)CCSc3ccc(S(=O)(=O)N4CCCC4)cc32)cc1` was “inactive”; that for `COc1cccc(N2C(=O)C3C(C2=O)C3(c2ccccc2)c2ccccc2)c1` (configuration not stated) was 14.1 µM (active).

In the case of `Cc1nn2c3c(cnc2c1-c1ccc(F)cc1)C(=O)CC(c1ccccc1)C3` (configuration not stated), the Potency entry was “inactive”. On to `COc1cc(OC)cc(C(=O)N[C@H](C(=O)Nc2nc3ccccc3[nH]2)C(C)C)c1`, for which the Potency entry is “inactive”. To `CCCC(=O)Nc1ccc2nc(C)n(Cc3ccccc3Cl)c(=O)c2c1` belongs “inactive”; to `Cc1ccccc1N1CCN(C2CCCN(C(=O)CCC3(C)CC3)C2)CC1` (configuration not stated), “inactive”; to `O=C(COc1ccc(Br)cc1)N1CCN(c2ccccc2)CC1`, “inactive”. Turning to `O=C(/C=C\Nc1ccccn1)c1ccccc1`, the Potency was 10 µM (active). The value for `CC1(C)NC(=O)N(CCCCOc2ccc3c(c2)CCC3)C1=O` was “inactive”; that for `Cc1cccc(C)c1NC(=O)c1cc(-c2ccccn2)nc2ccccc12` was “inactive”. The value for `COc1ccc(C[C@H]2CN3C(=NC[C@@H]3Cc3ccc(O)cc3)N2C[C@H](C)NC(=O)CCC2CCCCC2)cc1` was “inactive”; that for `Cc1cc(OCCCCN2C(=O)NC(C)(C)C2=O)cc(C)c1Cl` was “inactive”.

As for `CCc1ccc(NC(=O)c2sc3nc(C)nc(N4CCN(c5ccccn5)CC4)c3c2C)cc1`, the Potency entry is “inactive”. For `Cn1c(=O)[nH]c(=O)c2c1nc(N1CCCCC1)n2CCOc1ccccc1`, the Potency result is “inactive”. The value for `O=C(Nc1ccccc1)Nc1ccc(O)c2ccccc12` was “inactive”.

In the case of `CCC(C)NC(=O)c1cc(-c2ccccc2O)on1` (configuration not stated), the Potency result was “inactive”. As to `COC(=O)c1ccc(COc2ccc(/C=N/NC(N)=S)cc2)o1`, the Potency entry is “inactive”.

`C[C@H]1CN([C@@H](C)CO)C(=O)c2cc(NC(=O)C3CCCCC3)ccc2O[C@H]1CN(C)Cc1ccc(-c2ccccc2)cc1`: the Potency result is “inactive”. The value for `COc1ccccc1CNC(=O)c1ccc(CS(=O)(=O)c2ccccc2C)o1` was “inactive”. The value for `C/C(N)=C(/C#N)C(=O)CSc1nc2ccc(C)cc2[nH]1` was 22.4 µM (active); that for `CC(=O)c1cccc(NS(=O)(=O)c2ccc(N/C=C\C(=O)c3ccc(C)cc3)cc2)c1` was “inactive”. To `COc1cccc(-n2c(=O)c3c(C)c(C(=O)N(C)C)sc3n(Cc3ccc(F)cc3Cl)c2=O)c1` belongs “inactive”; to `C=CCN1CC[C@]23c4c5ccc(O)c4O[C@H]2/C(=N/NC(=O)c2ccccc2)CC[C@@]3(O)[C@H]1C5`, “inactive”. As to `COc1cccc(/C=N/NC(N)=S)c1OCc1cccc(Cl)c1`, the Potency was 22.4 µM (active).

For the molecule `O=C(CCS(=O)(=O)c1ccc(Br)cc1)N1CCN(c2ccccc2F)CC1`, the Potency result is “inactive”.

As to `COC(=O)C1=C(C)N(c2cccc3ccccc23)C(=O)C1`, the Potency entry was “inactive”. To `Cc1ccccc1C(=O)N/N=C1/SCC(=O)N1Cc1ccc2c(c1)OCO2` belongs “inactive”. Consider `C=C[C@H](Cc1ccccc1)N(Cc1ccccc1)S(=O)(=O)N(Cc1ccccc1)[C@H](C=C)Cc1ccccc1`, for which the Potency entry was “inactive”. The value for `Cc1ccc2[nH]c(C(=O)N3CCCCC3)cc2c1` was “inactive”.
